Reference: PubChem BioAssay (NCATS)
Where “and” joins values, the source holds several entries; their conditions need not be identical. Equal values may be shown once. Inconclusive results are not listed. A call without a number means that no potency is given here. The source holds several records for some structures; these can differ, active in one and inactive in another. Calls of active or inactive are those of the source. Calls come from the whole dose curve; as a rule, active = well fitted curve in the direction sought with a large enough effect; inconclusive = small, poorly fitted or top-dose-only effect, or another doubt; inactive = no such curve, though single readings can be large; an effect the other way counts as inactive or inconclusive.

Assays:
[1] = qHTS assay to identify small molecule inhibitors of chordoma cells - UCH-1 (AID 1259355); note: nearly all actives have a fitted effect of over 55% in size; note: potency is the fitted concentration of half-maximal effect; series mostly up to about 46 µM
How it was run: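 Luminescent ATP read-out (CellTiter-Glo, 30min at room temperature) measured viability of UCH-1 cells exposed for 48hr to test drugs at 15 concentrations, co-dosed with a five-agent combination of auranofin, camptothecin, doxorubicin, rubitecan and topotecan.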

[2] = qHTS assay to identify small molecule inhibitors of chordoma cells - UCH-2 (AID 1259356); note: potency is the fitted concentration of half-maximal effect
[3] = P-glycoprotein substrates identified in KB-8-5-11 adenocarcinoma cell line, qHTS therapeutic library screen (AID 1346987); note: nearly all actives have a fitted effect of over 65% in size; note: potency is the fitted concentration of half-maximal effect
How it was run: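 Steps: plate 500 KB-8-5-11 cells/well in DMEM + 10% FCS (colchicine removed); pin compounds in dose-response; incubate 72 h, 37 degree C, 5% CO2; add CellTiter-Glo, 5 min; read luminescence.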

[4] = P-glycoprotein substrates identified in KB-3-1 adenocarcinoma cell line, qHTS therapeutic library screen (AID 1346986); note: nearly all actives have a fitted effect of over 60% in size
How it was run: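 Resistance attributable to P-gp was assessed by comparing AC50 in KB-8-5-11 with parental KB-3-1 and by tariquidar reversal. Cells were exposed 72 h and viability read by CellTiter-Glo.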

SMILES | Potency [1] | Potency [2] | Potency [3] | Potency [4]
Cc1ccccc1-n1c(CF)nc2ccc(N)cc2c1=O | inactive | inactive | inactive | 
C[C@H]1CC[C@]2(NC1)O[C@H]1C[C@H]3[C@@H]4CC[C@H]5C[C@@H](O[C@@H]6O[C@H](CO)[C@H](O[C@@H]7O[C@H](CO)[C@@H](O)[C@H](O[C@@H]8OC[C@@H](O)[C@H](O)[C@H]8O)[C@H]7O[C@@H]7O[C@H](CO)[C@@H](O)[C@H](O)[C@H]7O)[C@H](O)[C@H]6O)CC[C@]5(C)[C@H]4CC[C@]3(C)[C@H]1[C@@H]2C | 12600 nM (active) | 2060 nM (active) | 20.6 µM (active) | 
CCC1C(C)=NN=C(c2ccc(OC)c(OC)c2)c2cc(OC)c(OC)cc21 (stereo not drawn) | inactive | inactive |  | 
C=C[C@H]1CN2CC[C@H]1C[C@H]2[C@H](OC(=O)OCC)c1ccnc2ccc(OC)cc12 | inactive | inactive |  | 
CCNC(C)Cc1cccc(C(F)(F)F)c1 (stereo not drawn) | inactive | inactive | inactive | 
CCCCCc1cc(O)c2c(c1)OC(C)(C)[C@@H]1CCC(C)=C[C@@H]21 | inactive | inactive |  | 
C[C@]12CC[C@H]3[C@@H](CC[C@@]45O[C@@H]4C(O)=C(C#N)C[C@]35C)[C@@H]1CC[C@@H]2O | inactive | inactive |  | 
NCC[C@H](O)C(=O)N[C@@H]1C[C@H](N)[C@@H](O[C@H]2O[C@H](CN)[C@@H](O)[C@H](O)[C@H]2N)[C@H](O[C@@H]2O[C@H](CO)[C@@H](O)[C@H]2O)[C@H]1O | inactive | inactive |  | 
c1ccc2sc(SNC3CCCCC3)nc2c1 | inactive | inactive | inactive | 
O=C/C=C/c1ccccc1 | inactive | inactive | inactive | 
O=[N+]([O-])c1cc(I)c(O)c(I)c1 | inactive | inactive |  | 
O=C1C[C@@H]2OCC=C3CN4CC[C@]56c7ccccc7N1[C@H]5[C@H]2[C@H]3C[C@H]46 | inactive | inactive | inactive | inactive
CCC(=O)O[C@@](Cc1ccccc1)(c1ccccc1)[C@@H](C)CN(C)C | inactive | inactive | inactive | 
CC(=O)O[C@H]1C[C@H](O[C@H]2[C@@H](O)C[C@H](O[C@H]3[C@@H](O)C[C@H](O[C@H]4CC[C@@]5(C)[C@H](CC[C@@H]6[C@@H]5C[C@@H](O)[C@]5(C)[C@@H](C7=CC(=O)OC7)CC[C@]65O)C4)O[C@@H]3C)O[C@@H]2C)O[C@H](C)[C@H]1O[C@@H]1O[C@H](CO)[C@@H](O)[C@H](O)[C@H]1O | 251 nM (active) | 146 nM (active) |  | 
OC[C@@H](O)[C@H]1O[C@@H]2O[C@H](C(Cl)(Cl)Cl)O[C@@H]2[C@H]1O | inactive | inactive |  | 
CC1(C)S[C@@H]2[C@H](N)C(=O)N2[C@H]1C(=O)O | inactive | inactive | inactive | 
CC(=O)OCC(=O)[C@H]1CC[C@H]2[C@@H]3CC[C@H]4C[C@H](O)CC[C@]4(C)[C@H]3C(=O)C[C@]12C | inactive | inactive | inactive | 
Oc1ccc2c3c1O[C@H]1[C@@H](O)CC[C@@]4(O)[C@@H](C2)N(CC2CCC2)CC[C@]314 | inactive | inactive |  | 
CCN(CC)C(=O)N[C@H]1C[C@@H]2c3cccc4[nH]cc(c34)C[C@H]2N(C)C1 | inactive | inactive |  | 
CCCC(C)C1(CC)C(=O)NC(=O)NC1=O (stereo not drawn) | inactive | inactive | inactive | 
C[C@@H](Cc1ccccc1)NCCC(c1ccccc1)c1ccccc1 | inactive | inactive |  | 
CC1CCC(C(C)C)C(OC(=O)c2ccccc2N)C1 (stereo not drawn) | inactive | inactive | inactive | 
C[C@]12C[C@H]3S[C@H]3C[C@@H]1CC[C@@H]1[C@@H]2CC[C@]2(C)[C@@H](O)CC[C@@H]12 | inactive | inactive |  | 

SMILES | Potency [1] | Potency [2] | Potency [3] | Potency [4]
C[C@]12CCC(=O)C[C@@H]1CC[C@@H]1[C@@H]2CC[C@]2(C)[C@@H](O)CC[C@@H]12 | inactive | inactive | 8.2 µM (active) | 
ClC1=C(Cl)[C@]2(Cl)[C@@H]3[C@H]4C[C@H]([C@@H]5O[C@H]45)[C@@H]3[C@@]1(Cl)C2(Cl)Cl | inactive | inactive | inactive | 
C[C@]12CC[C@H]3[C@@H](CCC4=C(O)C(=O)CC[C@@H]43)[C@@H]1CC[C@@H]2OC(=O)CCC1CCCC1 | inactive | inactive |  | 
ClC1C(Cl)C(Cl)C(Cl)C(Cl)C1Cl (stereo not drawn) | inactive | inactive | inactive | 
CCCCCCC(=O)O[C@H]1CC[C@H]2[C@@H]3CC[C@H]4CC(=O)C=C(C)[C@]4(C)[C@H]3CC[C@]12C | inactive | inactive |  | 
COc1ccc2c3c1O[C@H]1C(=O)CC[C@H]4[C@@H](C2)N(C)CC[C@]314 | inactive | inactive | inactive | 
c1csc(C2(N3CCCCC3)CCCCC2)c1 | inactive | inactive | inactive | 
CC(=O)O[C@H]1C[C@H](O[C@H]2[C@@H](O)C[C@H](O[C@H]3[C@@H](O)C[C@H](OC4CC[C@@]5(C)[C@H](CC[C@@H]6[C@@H]5CC[C@]5(C)[C@@H](C7=CC(=O)OC7)CC[C@]65O)C4)O[C@@H]3C)O[C@@H]2C)O[C@H](C)[C@H]1O[C@@H]1O[C@H](CO)[C@@H](O)[C@H](O)[C@H]1O (stereo partly drawn) | 447 nM (active) | 259 nM (active) | 0.259 µM (active) | 
O=C1CN=C(c2ccccc2)c2cc(Cl)ccc2N1CC1CC1 | inactive | inactive | 9.2 µM (active) | 
c1ccc(C2(N3CCCC3)CCCCC2)cc1 | inactive | inactive | inactive | 
O=C(CCl)c1ccc(Oc2ccc(C(=O)CCl)cc2)cc1 | inactive | inactive | inactive | 
CNC1(c2ccccc2Cl)CCCCC1=O (stereo not drawn) | inactive | inactive | inactive | 
CN(C)[C@H](Cc1ccccc1)c1ccccc1 | inactive | inactive | inactive | 
O=C(OCCN1CCCCC1)C(O)(c1ccccc1)c1ccccc1 | inactive | inactive | inactive | 
C=CCN=C=S | inactive | inactive | inactive | 
CCCCNCC(O)c1ccc(O)cc1 (stereo not drawn) | inactive | inactive | inactive | 
CNC(=O)OCC[N+](C)(C)C | inactive | inactive | inactive | 
[2H]C([2H])([2H])[C@H](N)Cc1ccccc1 | inactive | inactive | inactive | 
CC(=O)Oc1ccc2c3c1O[C@H]1[C@@H](OC(C)=O)C=C[C@H]4[C@@H](C2)N(C)CC[C@@]341 | inactive | inactive | inactive | 
C[C@]12CC[C@H]3[C@@H](CCC4=C(Cl)C(=O)CC[C@@]43C)[C@@H]1CC[C@@H]2O | inactive | inactive | 13 µM (active) | 
CC(C)(C)c1cc(O)ccc1O | inactive | inactive | inactive | 
CC(C)CCC(=O)O[C@H]1CC[C@H]2[C@@H]3CCC4=CC(=O)CC[C@]4(C)[C@H]3CC[C@]12C | inactive | inactive | 7.31 µM (active) | 
C[C@H]1CC[C@]2(NC1)O[C@H]1C[C@H]3[C@@H]4CC[C@H]5C[C@@H](O)CC[C@]5(C)[C@H]4CC[C@]3(C)[C@H]1[C@@H]2C | inactive | inactive | inactive | 

SMILES | Potency [1] | Potency [2] | Potency [3] | Potency [4]
CN1CCCC(=C(c2cccs2)c2cccs2)C1 | inactive | inactive | inactive | 
[O]=[Cd] | inactive | inactive | inactive | 
O=C1CCCCC1CN1CCCCC1 (stereo not drawn) | inactive | inactive | inactive | 
COc1ccc2c3c1O[C@H]1[C@@H](O)C=C[C@H]4[C@@H](C2)NCC[C@@]341 | inactive | inactive | inactive | 
O=C(CS(=O)C(c1ccccc1)c1ccccc1)NO (stereo not drawn) | inactive | inactive | inactive | 
CCOC(=O)/C=C(C)/C=C/C[C@@H](C)CCCC(C)C | inactive | inactive | inactive | 
CO[C@H]1[C@@H](O)C[C@H](O[C@H]2[C@@H](O)C[C@H](O[C@H]3[C@@H](O)C[C@H](O[C@H]4CC[C@@]5(C)[C@H](CC[C@@H]6[C@@H]5C[C@@H](O)[C@]5(C)[C@@H](C7=CC(=O)OC7)CC[C@]65O)C4)O[C@@H]3C)O[C@@H]2C)O[C@@H]1C | 355 nM [with auranofin plus four topoisomerase inhibitors] (active) | 58 nM (active) | 0.259 µM (active) | 
OC(c1ccccc1)(c1ccccc1)C1CN2CCC1CC2 (stereo not drawn) | inactive | inactive | inactive | 
N#CN | inactive | inactive | inactive | 
COC([CH2][Hg])CNC(=O)c1ccccc1OCC(=O)O (stereo not drawn) | inactive | inactive | inactive | 
C=CCN1CC[C@]23c4c5ccc(O)c4O[C@H]2[C@@H](O)C=C[C@H]3[C@H]1C5 | inactive | inactive | inactive | 
CCCCCCCCCC(=O)O[C@H]1CC[C@H]2[C@@H]3CCC4=CC(=O)CC[C@]4(C)[C@H]3CC[C@]12C | inactive | inactive | 16.4 µM (active) | 
CCC(N)Cc1c[nH]c2ccccc12 (stereo not drawn) | inactive | inactive | inactive | 
C[C@]12CC[C@H](OS(=O)(=O)O)CC1=CC[C@@H]1[C@@H]2CC[C@]2(C)C(=O)CC[C@@H]12 | inactive | inactive | inactive | 
CC1(C)[C@H](C=C(Cl)Cl)[C@H]1C(=O)OCc1c(F)c(F)cc(F)c1F | inactive | inactive | inactive | 
[H+].[H+].[Hg+2].[O-]B([O-])[O-].[c-]1ccccc1 | 8910 nM (active) | 13000 nM (active) | 1.3 µM (active) | 
FC(F)OC(F)(F)C(F)Cl (stereo not drawn) | inactive | inactive | inactive | 
Oc1cc(Cl)c(Cl)cc1Cl | inactive | inactive | inactive | 
CC(=O)OC1CN2CCC1CC2 (stereo not drawn) | inactive | inactive | inactive | 
S=C=S | inactive | inactive | inactive | 
[O]=[Cr](=[O])([OH])[O][Cr](=[O])(=[O])[OH] | 2.24 µM (active) and 4.47 µM (active) |  | 23.1 µM (active) and inactive | 
CNC(C)C(O)c1ccc(O)cc1 (stereo not drawn) | inactive | inactive | inactive | 
CCC1(CC)C(=O)NC(=O)N(C)C1=O | inactive | inactive | inactive | 
